Results published in the supplement of paper PMC12067926.

Tests used:
Assay in all cases: relative growth (AUC of 72 h growth curve relative to DMSO control, dAUC) (ratio); higher = more growth (less inhibition), active = hit call of the paper
Conditions in all cases: 20 µM;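 active = growth AUC significantly below the DMSO wells by Dunnett test; inactive = the rest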
[1] = tested on: Aeromonas 1 (Aeromonas sp. AE235)
How it was run: (§1)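 For relative growth (dAUC), the spline-integrated area under the growth curve was divided by the mean of the DMSO controls. Results were averaged over three biological replicates. Each replicate used a 1:100 dilution, into 96-well plates holding each chemical at 20 µM (1% DMSO), of isolates from Icelandic stream sediments and Silwood Park soil or whole sediment communities that had been grown to carrying capacity in Luria–Bertani medium. Plates were shaken briefly before each hourly A600 reading over 72 h.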

[2] = tested on: Aeromonas 2 (Aeromonas sobria)
How it was run: as §1

[3] = tested on: Aeromonas 3 (Aeromonas popoffii)
How it was run: as §1

[4] = tested on: Argrobacterium 1 (Agrobacterium sp.)
How it was run: as §1

[5] = tested on: Arthrobacter 1 (Arthrobacter humicola)
How it was run: as §1

[6] = tested on: Arthrobacter 2 (Arthrobacter humicola)
How it was run: as §1

[7] = tested on: Arthrobacter 3 (Arthrobacter sp.)
How it was run: as §1

Community 10 = tested on: Community 10
How it was run: as §1

Community 4 = tested on: Community 4
How it was run: as §1

Community 6 = tested on: Community 6
How it was run: as §1

Community 7 = tested on: Community 7
How it was run: as §1

Community 8 = tested on: Community 8
How it was run: as §1

Community 9 = tested on: Community 9
How it was run: as §1

[8] = tested on: Flavobacterium 1 (Flavobacterium glaciei)
How it was run: as §1

[9] = tested on: Flavobacterium 2 (Flavobacterium succinicans)
How it was run: as §1

[10] = tested on: Hymenobacter 1 (Hymenobacter glaciei)
How it was run: as §1

[11] = tested on: Microbacterium 1 (Microbacterium arborescens)
How it was run: as §1

[12] = tested on: Neobacillus 1 (Neobacillus soli)
How it was run: as §1

[13] = tested on: Oryzobacter 1 (Oryzobacter terrae)
How it was run: as §1

[14] = tested on: Paenibacillus 1 (Paenibacillus castaneae)
How it was run: as §1

Structure (SMILES) | relative growth [1] | relative growth [2] | relative growth [3] | relative growth [4] | relative growth [5] | relative growth [6] | relative growth [7] | relative growth (Community 10) | relative growth (Community 4) | relative growth (Community 6) | relative growth (Community 7) | relative growth (Community 8) | relative growth (Community 9) | relative growth [8] | relative growth [9] | relative growth [10] | relative growth [11] | relative growth [12] | relative growth [13] | relative growth [14]
N#Cc1cc(Br)c(O)c(Br)c1 | 0.985 (inactive) | 0.899 (inactive) | 1.01 (inactive) | 1.03 (inactive) | 0.984 (inactive) | 0.827 (inactive) | 1.02 (inactive) | 0.931 (inactive) | 1.08 (inactive) | 1.05 (inactive) | 1.07 (inactive) | 1.05 (inactive) | 1.08 (inactive) | 1.02 (inactive) | 0.951 (inactive) | 0.861 (inactive) | 1.05 (inactive) | 0.842 (inactive) | 0.742 (active) | 1.16 (inactive)
CC[C@H]1CCC[C@H](O[C@H]2CC[C@H](N(C)C)[C@@H](C)O2)[C@@H](C)C(=O)C2=C[C@@H]3[C@@H](C=C(C)[C@@H]4C[C@@H](O[C@@H]5O[C@@H](C)[C@H](OC)[C@@H](OC)[C@H]5OC)C[C@@H]34)[C@@H]2CC(=O)O1.CC[C@H]1CCC[C@H](O[C@H]2CC[C@H](N(C)C)[C@@H](C)O2)[C@@H](C)C(=O)C2=C[C@H]3[C@@H]4C[C@H](O[C@@H]5O[C@@H](C)[C@H](OC)[C@@H](OC)[C@H]5OC)C[C@H]4C=C[C@H]3C2CC(=O)O1 | 0.972 (inactive) | 0.977 (inactive) | 0.979 (inactive) | 1.08 (inactive) | 0.832 (inactive) | 0.89 (inactive) | 0.999 (inactive) | 0.772 (inactive) | 0.855 (inactive) | 0.699 (inactive) | 1.36 (inactive) | 0.95 (inactive) | 0.711 (inactive) | 0.859 (inactive) | 0.951 (inactive) | 1.06 (inactive) | 0.985 (inactive) | 0.965 (inactive) | 1.14 (inactive) | 0.832 (inactive)
CNC(=O)c1cc(Cl)cc(C)c1NC(=O)c1cc(Br)nn1-c1ncccc1Cl | 1.01 (inactive) | 1.05 (inactive) | 1.03 (inactive) | 0.963 (inactive) | 1.08 (inactive) | 0.758 (inactive) | 1.02 (inactive) | 1.14 (inactive) | 1.09 (inactive) | 1.07 (inactive) | 1.02 (inactive) | 1.04 (inactive) | 1.09 (inactive) | 1 (inactive) | 1.03 (inactive) | 1.13 (inactive) | 0.975 (inactive) | 1.04 (inactive) | 0.99 (inactive) | 1.09 (inactive)
CC(C)CC(C)c1sccc1NC(=O)c1cn(C)nc1C(F)(F)F (stereo not given) | 0.935 (inactive) | 0.946 (inactive) | 0.994 (inactive) | 0.855 (inactive) | 0.87 (inactive) | 0.885 (inactive) | 0.936 (inactive) | 0.715 (inactive) | 0.78 (inactive) | 0.806 (inactive) | 1.06 (inactive) | 1.01 (inactive) | 0.916 (inactive) | 1.02 (inactive) | 0.921 (inactive) | 0.945 (inactive) | 0.937 (inactive) | 0.924 (inactive) | 1.2 | 0.906 (inactive)
COP(=O)(NC(C)=O)SC (stereo not given) | 1.02 (inactive) | 0.995 (inactive) | 0.998 (inactive) | 1.03 (inactive) | 0.984 (inactive) | 0.906 (inactive) | 1.05 (inactive) | 0.781 (inactive) | 1.01 (inactive) | 0.892 (inactive) | 0.831 (inactive) | 0.99 (inactive) | 1.03 (inactive) | 1.06 (inactive) | 0.982 (inactive) | 1 (inactive) | 1.01 (inactive) | 1.01 (inactive) | 1.04 (inactive) | 0.959 (inactive)
N#Cc1c[nH]cc1-c1cccc2c1OC(F)(F)O2 | 0.982 (inactive) | 0.92 (inactive) | 0.986 (inactive) | 0.99 (inactive) | 0.868 (inactive) | 0.824 (inactive) | 0.882 (inactive) | 0.855 (inactive) | 0.977 (inactive) | 0.93 (inactive) | 1.12 (inactive) | 1.02 (inactive) | 0.914 (inactive) | 0.83 (inactive) | 0.856 (inactive) | 0.958 (inactive) | 1.01 (inactive) | 0.915 (inactive) | 1.14 (inactive) | 0.904 (inactive)
Nc1c([N+](=O)[O-])ccc(Oc2ccccc2)c1Cl | 0.959 (inactive) | 0.953 (inactive) | 0.961 (inactive) | 0.972 (inactive) | 0.894 (inactive) | 0.826 (inactive) | 0.957 (inactive) | 0.833 (inactive) | 0.851 (inactive) | 0.856 (inactive) | 0.955 (inactive) | 1.03 (inactive) | 0.907 (inactive) | 0.864 (inactive) | 0.917 (inactive) | 1.09 (inactive) | 1.03 (inactive) | 0.913 (inactive) | 1.05 (inactive) | 0.843 (inactive)
